Assay outcomes deposited in PubChem by The Scripps Research Institute Molecular Screening Center.
SMARCA2 act: SMARCA2 function activation, primary screen | MG213 cells, MMTV-luciferase reporter, dexamethasone, overnight | activation, % at 9.1 µM | 370,000 compounds, 1% hits | AID 652017; in the data active = activation above about 7.8%
DAX1 inh-1: inhibitors of human orphan nuclear receptor DAX1 (NR0B1); inhibition, % at 6.75 µM; AID 504766; 340,000 compounds, 0.99% hits; HEK293 Gal4-DAX1 luciferase reporter, luminescence; P51843;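 active = inhibition above the mean over all tested compounds plus 3 SD, cut at about 4.2% in these data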;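 also: inhibition shows as a rise in luminescence from relieved DAX1 repression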
Target sequence (P51843 207-470 limits assumed): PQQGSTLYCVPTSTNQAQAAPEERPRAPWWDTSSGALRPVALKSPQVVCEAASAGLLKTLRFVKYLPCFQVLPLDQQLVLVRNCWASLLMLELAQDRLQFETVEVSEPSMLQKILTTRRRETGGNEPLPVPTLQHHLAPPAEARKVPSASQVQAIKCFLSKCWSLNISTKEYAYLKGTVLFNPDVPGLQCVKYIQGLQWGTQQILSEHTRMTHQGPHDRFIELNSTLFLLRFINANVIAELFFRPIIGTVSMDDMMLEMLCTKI
hcDAF12 agonist: activates DAF-12 receptor from parasite H. contortus; HEK293 hcDAF-12 lit1-tk-luc reporter, luminescence; 0% DMSO, 100% Δ7-dafachronic acid; activation, % at 6.8 µM; 370,000 compounds, 1.4% hits; AID 652067;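 active = activation above the mean of all tested compounds plus 3 SD, cut at about 5.5% in these data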
ssDAF12 agonist: S. stercoralis DAF-12 activation, primary screen; AID 652126; 370,000 compounds, 1% hits; activation, % at 6.8 µM; HEK293 ssDAF-12/GRIP1 lit1-tk-luc reporter, luminescence; % of 3 µM dafachronic acid response;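 active = activation above the mean over all tested compounds plus 3 SD, cut at about 0.9% in these data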
hgDAF12 agonist: hgDAF-12 agonism, primary luciferase screen. activation, % at 6.8 µM. AID 687014. 370,000 compounds, 1.8% hits. HEK293 GAL4-hgDAF12 UAS-luciferase reporter, agonist luminescence; normalized to butyrate control;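 active = activation above a cutoff set at the mean of all screened compounds plus 3 SD, cut at about 10% in these data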
DAX1 inh-2: inhibitors of DAX1 repression of SF-1 activated StAR promoter. HEK293T StAR-luciferase reporter, SF-1/DAX-1 repression relief. inhibition, % at 6.8 µM. 370,000 compounds, 1.1% hits;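 active = inhibition above the mean over all tested compounds plus 3 SD, cut at about 3.6% in these data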;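 also: higher inhibition means more luminescence from relief of DAX-1 repression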
LXRb hcDAF ctr: counter-screen for hcDAF-12 agonists: agonists of human LXR-beta; shares compounds with hcDAF12 agonist; HEK293 Gal4-LXR tk-luc reporter, luminescence, 24 h; normalized: DMSO 0%, positive control 100%; activation, % at 6.8 µM; 3,400 tested, under 10 active; AID 743027;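 active = mean percent activation of the reporter above a cutoff set as the average over tested compounds plus their standard deviation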
hcDAF12 conf: confirmation of H. contortus DAF-12 agonists; HEK293 hcDAF-12 lit1-tk-luc reporter, luminescence; % of Δ7-dafachronic acid response; 3,400 compounds, 61% hits; shares compounds with hcDAF12 agonist; AID 743032; activation, % at 6.8 µM;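 active = mean activation across triplicate tests above the threshold derived from the earlier primary screen, cut at about 5.5% in these data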
Numbers stand for hits; 0 = inactive; - = no result shown. Hits are enriched below; roughly 4.8% of the tested compounds scored in any of these assays.

SMILES	SMARCA2 act	DAX1 inh-1	hcDAF12 agonist	ssDAF12 agonist	hgDAF12 agonist	DAX1 inh-2	LXRb hcDAF ctr	hcDAF12 conf
O=C(NCc1ccccc1)C(c1cc2ccccc2o1)n1c(=O)c(-c2cc3ccccc3[nH]2)nc2ccccc21 (stereo not given)	0	-	9.2	1.8	0	0	0	7.0
COc1ccc(CC2(CO)CCN(Cc3cccc(OC)c3OC)CC2)cc1	0	0	0	0	0	0	-	-
CCOC(=O)c1ccc2c(c1)nc(-c1ccccn1)n2CC	0	0	7.6	0.9	0	0	0	8.7
CSc1ncc(CN2CCCC(C(=O)Nc3ccc(-c4ccco4)cc3)C2)cn1 (stereo not given)	0	0	0	0	0	0	-	-
Cc1sc2ncnc(N[C@@H](CCC(=O)O)C(=O)O)c2c1C	0	0	0	0	0	0	-	-
CCOC(=O)C1(CCOc2ccccc2)CCN(CCCn2cccn2)CC1	0	0	0	0	0	0	-	-
COc1ccccc1C(=O)NCCCNc1nc2cc(C)cc(C)c2cc1C#N	0	0	0	0	0	0	-	-
COC(=O)c1cc(NC(=O)c2c(Cl)cnn2C)cc(C(=O)OC)c1	0	0	0	0	0	0	-	-
Cc1ccc(C2NC(=O)c3c(sc(C)c3C)N2)c(O)c1 (stereo not given)	0	0	9.0	1.0	0	0	0	8.4
NC1=NS(=O)(=O)NC1c1ccc(Cl)cc1 (stereo not given)	0	0	0	0	0	0	-	-
Cc1csc(=O)n1CC(=O)OCC(=O)Nc1cc(Cl)ccc1[N+](=O)[O-]	0	0	7.3	0	0	0	0	0
O=C(O)Cc1ccc2ccc3ccccc3c2c1	0	-	8.5	0	0	0	0	0
COc1ccc(CNC(=O)C2CCNCC2)cc1	0	0	0	0	0	0	-	-
COc1cc2ncnc(NCc3ccccc3Cl)c2cc1OC	0	0	0	0	0	0	-	-
CC1=C(C(=O)N2CCCCCC2)CC(CC(=O)NCCc2ccccn2)C(=O)N1Cc1ccccc1 (stereo not given)	0	-	0	0	0	0	-	-
COc1ccc(OC)c(NC(=O)Nc2c(O)ccc3ccccc23)c1	0	0	0	0	0	0	-	-
Cc1ccc(Nc2nc(N)nc(CSC(=S)N3CCOCC3)n2)cc1	0	0	0	0	0	0	-	-
C/C(N)=C(/C#N)C(=O)CSc1nnnn1-c1ccc(C)cc1	0	0	7.0	0	0	0	0	0
C=CCOc1c(CNc2cccc(C(=O)O)c2)cccc1OC	0	0	7.3	0	0	0	0	0
CSc1c(CC(=O)Nc2ccccc2)n(C)c2ccccc12	0	0	0	0	0	0	-	-
O=C(Nc1ccc2c(c1)OCCO2)C(c1ccncc1)n1c(=O)c(-c2cc3ccccc3[nH]2)nc2ccccc21 (stereo not given)	0	-	8.8	1.6	12.1	0	0	15.0
O=C(COc1ncnc2ccccc12)Nc1ccc(S(=O)(=O)N2CCOCC2)cc1	0	0	0	0	0	0	-	-
Cn1cccc1C(=O)C(=O)Nc1cccc(Cl)c1Cl	0	0	6.6	0	0	0	0	12
c1ccc(-c2ccc(-c3ccccn3)s2)nc1	0	4.7	15.0	3.8	13.5	0	0	13.4
O=C(O)c1cccc(N/N=C/c2cccc3ccccc23)c1	0	0	7.5	0	13	0	0	11
SMILES	SMARCA2 act	DAX1 inh-1	hcDAF12 agonist	ssDAF12 agonist	hgDAF12 agonist	DAX1 inh-2	LXRb hcDAF ctr	hcDAF12 conf
O=C(Nc1ccccc1)c1nc[nH]c1C(=O)NCCNC(=O)c1[nH]cnc1C(=O)Nc1ccccc1	0	0	0	0	0	0	-	-
COc1cc(C=C2C(=O)OC(C)(C)OC2=O)ccc1OCC(=O)Nc1ccccc1	0	0	7.1	0	0	0	0	0
Cc1nn(C)c(C(=O)NC(=S)Nc2ccccc2O)c1Cl	0	0	6.7	1.4	0	0	0	6.4
c1ccc(NC2=Nc3ccccc3CS2)cc1	0	0	7.2	0	13.2	0	0	7.5
O=C(Nc1ccccc1F)Nc1ccccc1F	0	0	0	0	0	0	-	-
O=C1CC(Sc2nnc(-c3ccccc3O)o2)C(=O)N1c1ccccc1 (stereo not given)	0	0	0	0	0	0	-	-
O=C(COc1ccccc1Cl)NC1CC1	0	0	0	0	0	0	-	-
Cc1ccc(NC(=O)CCNC(=O)c2ccccc2Cl)nc1	0	0	0	0	0	0	-	-
CCCN1CCN(C(=S)Nc2ccc([N+](=O)[O-])cc2)CC1	0	0	9.1	0	0	0	0	0
CC(CN1C(C)CCCC1C)OC(=O)c1cccc(F)c1 (stereo not given)	0	0	0	0	0	0	-	-
COc1ccc(C(OCC(O)CN2CCC(O)CC2)c2ccc(OC)cc2)cc1 (stereo not given)	0	0	10	0	0	0	0	0
COc1cc(C(=S)N2CCCCC2)ccc1O	0	0	0	0	0	0	-	-
COc1ccc(OC)c(S(=O)(=O)N2CCC(C(=O)N3CCN(c4ccc(F)cc4)CC3)CC2)c1	0	0	0	0	0	0	-	-
C[C@@H]1CCCCO[C@H](CN(C)C(=O)Nc2ccc(C(F)(F)F)cc2)[C@@H](C)CN([C@H](C)CO)C(=O)c2cc(NC(=O)Nc3ccc4c(c3)OCO4)ccc2O1	0	-	0	0	0	0	-	-
CCCn1c(C)cc(C(=O)CN2C(=O)c3ccccc3C2=O)c1C	0	0	9.7	0.9	11.2	0	0	12.4
OCCC1CN(Cc2cccc3c2OCO3)CCN1C1CCCC1 (stereo not given)	0	0	0	0	0	0	-	-
COc1cc(/C=N/NC(=O)c2nnn(-c3nonc3N)c2C(C)C)ccc1O	0	0	6.7	0	12	0	0	0
C/C(=N\N=C(/N)c1nonc1N)c1ccc2c(c1)OCO2	0	0	7.1	0	10.8	0	0	0
O=C(NCc1csc2ccc(Cl)cc12)Nc1ccccc1	0	0	0	0	0	0	-	-
O=C(CCC1CCCN(C(=O)C2=CCCC2)C1)N1CCN(c2ccccn2)CC1 (stereo not given)	0	0	0	0	0	0	-	-
CC(CCc1ccccc1)NC(=O)c1ccc2nc(N3CCOCC3)sc2c1 (stereo not given)	0	0	0	0	0	0	-	-
O=C(CC(Nc1cccc(Cl)c1Cl)C(=O)OCC(=O)c1cccs1)c1ccccc1 (stereo not given)	0	0	7.4	0	0	0	0	0
Oc1ccc(Cl)cc1-c1cc(-c2ccco2)[nH]n1	0	0	7.6	0	0	0	0	0
Cc1nn(C)c(Cl)c1CN1CCC(CO)(CC2CCCCO2)CC1 (stereo not given)	0	0	0	0	0	0	-	-
Cc1ccc(OCc2ccc(-c3ccccc3)cc2)c([N+](=O)[O-])n1	0	0	0	0	0	0	-	-
Cc1noc(C(=O)Nc2cc(Cl)ccc2O)c1Cl	0	0	7.4	0	0	0	0	0
